Screening data as filed in PubChem.
A selection: hits, their analogues and other compounds. The true share with any hit is near 10%.
hNpr1 antagonist: blocks ANP-stimulated signaling of human Npr1 receptor | Potency, µM (doses to about 46.3 µM), most hits filed as inhibitors | 1.6% of 76,000 active | HEK293 hNpr1 GloSensor cGMP, ANP-stimulated luminescence | AID 1347048; calls by dose curve; also: nearly all actives have a fitted effect of over 60% in size
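Compound pre-incubated 30 min at room temperature on GloSensor-loaded HEK293 cells stably carrying hNpr1 and the pGS-40F cGMP biosensor. Stimulation uses hNppA at 0.1 nM final; luminescence is taken at baseline and 20 min post-agonist.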
GPT2 inhibitor: blocks human glutamate pyruvate transaminase 2 | Q8TD30 | Recombinant GPT2, coupled pyruvate oxidase/HRP Amplex Red fluorescence | Potency, µM (series often up to 57.7 µM), usual class: inhibitors | 0.25% of 100,000 active; also: nearly all actives have a fitted effect of over 60% in size
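GPT2 10ng/uL, a-KG 250uM, L-Ala 2mM, HEPES pH7.5 + 0.0001% Tween; 30 min RT. Then Amplex mix (PO/HRP/ThPP), 30 min RT dark, fluorescence. AOA 50uM used as positive control.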
Luciferase inh: Photinus pyralis luciferase inhibition; P08659; purified P. pyralis luciferase, luminescence, biochemical; Potency, µM (doses to about 115 µM), actives largely listed as inhibitors; 2.5% of 76,000 active; also: nearly all actives have a fitted effect of over 65% in size
Target sequence (P08659 whole entry, looked up): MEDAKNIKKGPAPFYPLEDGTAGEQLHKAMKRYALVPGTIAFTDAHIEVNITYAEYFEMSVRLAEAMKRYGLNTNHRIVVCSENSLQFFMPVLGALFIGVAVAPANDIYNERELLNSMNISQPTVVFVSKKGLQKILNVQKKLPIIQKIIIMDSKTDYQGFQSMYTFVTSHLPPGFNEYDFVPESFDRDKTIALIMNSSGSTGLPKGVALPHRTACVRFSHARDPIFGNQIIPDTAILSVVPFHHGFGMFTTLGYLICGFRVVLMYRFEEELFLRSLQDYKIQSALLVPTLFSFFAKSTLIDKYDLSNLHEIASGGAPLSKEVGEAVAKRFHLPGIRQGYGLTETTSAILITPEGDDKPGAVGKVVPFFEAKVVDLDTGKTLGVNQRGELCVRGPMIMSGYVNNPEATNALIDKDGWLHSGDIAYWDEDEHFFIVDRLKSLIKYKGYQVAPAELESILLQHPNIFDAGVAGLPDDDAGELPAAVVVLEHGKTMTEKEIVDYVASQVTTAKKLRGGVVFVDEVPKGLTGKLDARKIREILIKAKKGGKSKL
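Purified P. pyralis luciferase (10nM final) in 50mM Tris acetate pH 7.5, 10mM Mg acetate, 0.01% Tween-20, 0.05% BSA with 10uM D-luciferin and 10uM ATP. Compounds titrated qHTS. Luminescence imaged on CCD.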
HEK cytotox: cytotoxic compounds in HEK 293 cells; HEK 293 viability, ATP luminescence (CellTiter-Glo), 48-72 h; Potency, µM (top dose mostly 115 µM), usual class: inhibitors; 6.6% of 94,000 active; AID 1345083; also: nearly all actives have a fitted effect of over 60% in size
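Pintool-delivered compounds were incubated with HEK 293 cells (250 cells/well) at 37 degree Celsius for 48 or 72 hr. ATP-dependent luminescence (CellTiter-Glo) then reported remaining viable cells.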
3T3 cytotox: kills NIH 3T3 cells; 4.3% of 94,000 active; NIH 3T3 viability, CellTiter-Glo ATP luminescence, 48-72 h; Potency, µM (series often up to 96.7 µM), usual class: inhibitors; AID 1345082; also: nearly all actives have a fitted effect of over 55% in size
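Mouse fibroblast NIH 3T3 cells, 400 per well, received compound via pintool and were incubated for 48 or 72 hr prior to CellTiter-Glo ATP luminescence measurement.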
Each line names hits and unclear results; the compound was inactive in the other large screens. Unless noted, calls follow the shape of the dose curve; as a rule, active = well fitted curve in the direction sought with a large enough effect; inconclusive = small, poorly fitted or top-dose-only effect, or another doubt; inactive = no such curve, though single readings can be large; an effect the other way counts as inactive or inconclusive.

COc1ccccc1-c1cccc(CN2CCCC(C(=O)NCC(F)(F)F)C2)c1 (configuration not stated)	HEK cytotox 44.7µM, 3T3 cytotox inconclusive (no result: hNpr1 antagonist, Luciferase inh)
CN(C)c1cccc(-c2cc(-c3cn[nH]c3)c3cncn3c2)c1	Luciferase inh inconclusive, HEK cytotox inconclusive, 3T3 cytotox 14µM
Cc1ccccc1C(=O)N1CCCC2(CNc3ncccc3[S+](=O)([O-])N2)C1 (configuration not stated)	none (no result: hNpr1 antagonist, GPT2 inhibitor, Luciferase inh)
CS(=O)(=O)N1Cc2ccccc2CC2(CCCCN2Cc2cccnc2)C1 (configuration not stated)	none (no result: hNpr1 antagonist, Luciferase inh)
CS(=O)(=O)N(Cc1cccnc1)C1CN(C(=O)Nc2ccc3c(c2)OCCO3)C1	Luciferase inh 35µM
CN(Cc1ccccc1C(F)(F)F)Cc1ccnn1C	HEK cytotox inconclusive
N[C@@H]1CC[C@H](C(=O)NCc2csc(N3CCCC3)n2)C1	HEK cytotox inconclusive, 3T3 cytotox inconclusive
COCC1CN(C2CCC2)CC12CCN(C(=O)c1ccccc1Cl)CC2 (configuration not stated)	HEK cytotox 79µM, 3T3 cytotox inconclusive
Cn1cc(-c2cc(=O)c3ccnc(NC4CCOCC4)c3o2)cn1	GPT2 inhibitor inconclusive, 3T3 cytotox inconclusive
C=CC(=O)Nc1cc(Nc2nccc(-c3c[nH]c4ccccc34)n2)c(OC)cc1N(C)CCN(C)C	none (no result: hNpr1 antagonist, Luciferase inh, HEK cytotox, 3T3 cytotox)
COc1cc(C(=O)NC2CCCN(c3cc(-c4ccccc4)[nH]n3)C2)cc(OC)c1OC (configuration not stated)	GPT2 inhibitor inconclusive, Luciferase inh 35µM, HEK cytotox inconclusive, 3T3 cytotox inconclusive
Fc1ccc(-c2ccc3ncc(Nc4ncccn4)n3n2)cc1	3T3 cytotox inconclusive
O=C(c1cc(F)ccc1F)N1CCC(n2cc(-c3nc(-c4ccccc4)no3)nn2)C1 (configuration not stated)	HEK cytotox inconclusive, 3T3 cytotox inconclusive
N#Cc1cccc(NC(=S)N[C@H]2CO[C@H]3[C@@H]2OC[C@@H]3n2nnnc2Oc2cccc(N3CCOCC3)c2)c1	GPT2 inhibitor inconclusive, HEK cytotox 45µM
COCCNc1ncccc1-c1noc([C@@H]2CCCN2Cc2ccccn2)n1	HEK cytotox 22µM, 3T3 cytotox inconclusive
CCNC(=O)N[C@H]1CO[C@H]2[C@@H]1OC[C@@H]2Nc1nccc(-c2ccc(-c3ccccc3)cc2)n1	hNpr1 antagonist 11µM, Luciferase inh inconclusive, HEK cytotox 10µM
CNC(=O)c1cc(-c2ccccc2)cc2c1OCCN2Cc1cccnc1	HEK cytotox inconclusive, 3T3 cytotox inconclusive
Cc1cc(C2CC(C(=O)NCCc3ccccc3)CN(C(=O)NC(C)C)C2)ccc1F (configuration not stated)	HEK cytotox 39.8µM, 3T3 cytotox inconclusive
O[C@@H]1CN(CC2CCNCC2)CC[C@H]1c1ccc2ccccc2c1	HEK cytotox inconclusive, 3T3 cytotox inconclusive
CCc1cccc(NC(=O)C2CCN(C(=O)c3nnn4c3COC(c3ccc(C)cc3)C4)CC2)c1 (configuration not stated)	Luciferase inh 35.5µM, HEK cytotox 10µM, 3T3 cytotox 22.4µM
COc1ccc(-c2cc(N3CCCC(NC(=O)Cc4ccc(OC)c(OC)c4)C3)n[nH]2)cc1 (configuration not stated)	hNpr1 antagonist inconclusive, GPT2 inhibitor inconclusive, Luciferase inh inconclusive, HEK cytotox 35µM, 3T3 cytotox inconclusive
Clc1cc(NCC2CCCCC2)n2nccc2n1	HEK cytotox inconclusive, 3T3 cytotox inconclusive
Cn1nccc1-c1cccc(CCOc2cnc3c(ccn3CC(=O)O)c2)c1	3T3 cytotox 45µM
COc1ccccc1Cn1c(=O)c(C(=O)NCC(F)F)nc2cccnc21	none (no result: hNpr1 antagonist, Luciferase inh)
COc1ccc(-c2nc(C3CC3)nc3c2CN(C(=O)c2ccccc2F)CC3)cc1	3T3 cytotox 28.2µM (no result: hNpr1 antagonist, Luciferase inh)
COc1cccc(C(O)c2nc(C(=O)Nc3ccc(OC)c(OC)c3)c(C)o2)c1 (configuration not stated)	Luciferase inh 25µM, HEK cytotox inconclusive
COc1ccc(Nc2ccnc(N3CCC(NC(=O)c4ccccc4C)CC3)n2)cc1	HEK cytotox 40µM, 3T3 cytotox 40µM (no result: hNpr1 antagonist, Luciferase inh)
Cc1ccc(Nc2ccnc(N3CCC(N[S+](=O)([O-])c4c(C)noc4C)CC3)n2)cc1	HEK cytotox inconclusive, 3T3 cytotox inconclusive (no result: hNpr1 antagonist, Luciferase inh)
O=C(NCCOc1ccccc1)c1cnc2n1CCN(Cc1ccc(F)cc1)CC2	HEK cytotox inconclusive, 3T3 cytotox inconclusive
COc1ccc(-c2ccc3nnc(CNC(=O)c4cccc(NC(C)=O)c4)n3n2)cc1	none
COc1ccc(-c2cc(-c3cn[nH]c3)c3cncn3c2)cn1	HEK cytotox inconclusive, 3T3 cytotox inconclusive
COCCN1C(=O)CCc2cc(NC(=O)COC)ccc21	none
CCOc1ccccc1NC(=O)N1CCC2(CCC2NC(=O)COC)CC1 (configuration not stated)	none (no result: hNpr1 antagonist, Luciferase inh)
CC(C)(C)C(=O)N1CCN(Cc2ccccc2-c2cccnc2)CC1	HEK cytotox 100µM (no result: hNpr1 antagonist, Luciferase inh)
CN(C)CCNC(=O)c1cc(-c2ccccc2F)cc2c1OCCN2Cc1cccnc1	HEK cytotox 63µM, 3T3 cytotox 40µM
COc1ccc(-c2ccc3c(c2)C(=O)N2CC[C@H](NC(=O)CCC(=O)O)[C@H]2C(=O)N3)cc1	Luciferase inh inconclusive
COc1ccc(-c2ccnc(N[C@H]3CO[C@H]4[C@@H]3OC[C@@H]4NS(=O)(=O)c3ccc4ccccc4c3)n2)cc1	hNpr1 antagonist inconclusive, HEK cytotox 22µM, 3T3 cytotox inconclusive
CC(C)c1noc(-c2cn(C3CCN(C(=O)c4cccc5[nH]ccc45)CC3)nn2)n1	HEK cytotox 44.7µM
C=CC1C(O[C@@H]2O[C@H](CO)[C@@H](O)[C@H](O)[C@H]2O)OC=C(C(=O)OC)C1CC(=O)O (some centres not stated)	none (no result: hNpr1 antagonist, Luciferase inh, HEK cytotox, 3T3 cytotox)
Cn1ccc2c(C(=O)NCc3cccnc3)nc(-c3ccncc3)cc21	GPT2 inhibitor inconclusive, Luciferase inh inconclusive, HEK cytotox inconclusive, 3T3 cytotox inconclusive
COc1ccc([S+](=O)([O-])c2nnn3c2nc(N2CCC(F)CC2)c2ccccc23)cc1	none (no result: hNpr1 antagonist, Luciferase inh)
O=C(Cc1cccc(O)c1)N1CC(CNc2ccccc2)C2(C1)CN(c1ccccc1)C2 (configuration not stated)	HEK cytotox 32µM, 3T3 cytotox 22µM
COc1ccc(-c2ccc3c(c2)C(=O)N2CC[C@H](NC(=O)CSC)[C@H]2C(=O)N3)cc1	Luciferase inh 25µM, HEK cytotox inconclusive, 3T3 cytotox inconclusive
COc1ccc(-c2cn3cc(C(=O)NC4CCCCCC4)nc3s2)cc1	none (no result: hNpr1 antagonist, Luciferase inh)
Cn1ccc2c(C(=O)NCc3cccnc3)nc(-c3ccccc3C(F)(F)F)cc21	HEK cytotox 71µM, 3T3 cytotox 45µM
c1ccc(CN2CCC(Oc3nccnc3N3CCc4ccccc43)C2)nc1 (configuration not stated)	HEK cytotox 40µM, 3T3 cytotox inconclusive
CC(C)NC(=O)c1cn2cc(-c3ccccc3)sc2n1	HEK cytotox 71µM, 3T3 cytotox inconclusive (no result: hNpr1 antagonist, Luciferase inh)
COC[C@H]1NC(=O)CC[C@H]1C(=O)NCc1cc(F)cc(F)c1	none (no result: hNpr1 antagonist, Luciferase inh)
